Reference: PubChem BioAssay (EPA / NIEHS)
“And” between values parts separate entries of the source, which are not always exact repeats. Identical values can stand only once. Results filed as inconclusive are left out. A structure can be active in one record and inactive in another. The source made the active and inactive calls. How the source made its calls, unless noted: active means hit-call score of the fitted dose curve at least 0.9, where 1 is the maximum; inactive means score below 0.9.

Experiments:
[1] = read-out: Collagen I, COL1A1 (gene 1277); assay: BSK_MyoF_CollagenI: BioMAP Diversity Plus: MyoF Assay for Collagen I Biomarker Activity (AID 2284238); conditions: primary human lung fibroblasts
Outline: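 Human lung fibroblasts were exposed to test chemical for 24 h, then Collagen I was quantified by ELISA. Activity was fitted in the increasing direction against DMSO as the negative control and baseline.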

[2] = read-out: Collagen III, COL3A1 (gene 1281); assay: BSK_MyoF_CollagenIII: BioMAP Diversity Plus: MyoF Assay for Collagen III Biomarker Activity (AID 2284239); conditions: primary human lung fibroblasts
Outline: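 Human lung fibroblasts were dosed with chemicals and, 24 hours later, collagen III was measured by ELISA. Activity was fitted in the positive direction against the DMSO negative-control baseline.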

[3] = CCTE_Mundy_HCI_hNP1_CellTiter: CCTE's Cell Titer-Glo 2 Assay in human neuroprogenitor cells for Viability, Mundy Lab (AID 2284241; active means hit-call score of the fitted dose curve at least 0.9, where 1 is the maximum)
Outline: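 Viability read as luminescent ATP content (CellTiter-Glo, 30 min room temperature) twenty-four hours after dosing, relative to DMSO. Cells: WA09-derived hNP1 neuroprogenitors on poly-L-ornithine/laminin, plated 40 to 44 hours before chemical.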

[4] = read-out: Interleukin 17F (IL17F), IL17F (gene 112744); assay: BSK_BT_xIL17F: BioMAP Diversity Plus: BT Assay for Interleukin 17F (IL17F) Biomarker Activity (AID 2284243); conditions: primary human B cells with PBMC
Outline: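 B cell/PBMC co-culture (human primary), 24 h compound exposure; sIL-17F by Luminex xMAP; gain-of-signal fit vs DMSO baseline.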

[5] = read-out: Actin alpha 1 (ACTA1), ACTA1 (gene 58); assay: BSK_MyoF_ACTA1: BioMAP Diversity Plus: MyoF Assay for Actin alpha 1 (ACTA1) Biomarker Activity (AID 2284244); conditions: primary human lung fibroblasts
Outline: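 alpha-SMA levels read by ELISA against DMSO baseline, 24 h post-dose, in primary human lung fibroblasts. Parallel cultures stained with 0.1% SRB after 10% TCA fixation (560 nm) to flag overt cytotoxicity.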

[6] = read-out: Interleukin 2 (IL2), IL2 (gene 3558); assay: BSK_BT_xIL2: BioMAP Diversity Plus: BT Assay for Interleukin 2 (IL2) Biomarker Activity (AID 2284245); conditions: primary human B cells with PBMC
Outline: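 Secreted IL-2 was read by Luminex xMAP from B cells co-cultured with PBMC (human primary) 24 h post-dosing; activity was analysed as gain of signal relative to DMSO vehicle.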

[7] = read-out: Basic fibroblast growth factor (bFGF), FGF2 (gene 2247); assay: BSK_MyoF_bFGF: BioMAP Diversity Plus: MyoF Assay for Basic fibroblast growth factor (bFGF) Biomarker Activity (AID 2284246); conditions: primary human lung fibroblasts
Outline: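 bFGF was measured by ELISA in primary human lung fibroblasts 24 h after chemical addition. Signal was analysed as positive-direction change relative to DMSO baseline.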

[8] = read-out: Collagen IV, COL4A1 (gene 1282); assay: BSK_MyoF_CollagenIV: BioMAP Diversity Plus: MyoF Assay for Collagen IV Biomarker Activity (AID 2284247); conditions: primary human lung fibroblasts
Outline: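 Collagen IV quantified by ELISA in human lung fibroblast cultures 24 h after chemical treatment, with DMSO as baseline. Parallel SRB staining (0.1% SRB after TCA fixation, 560 nm) flags overt cytotoxicity.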

[9] = read-out: Monokine induced gamma interferon (MIG), CXCL9 (gene 4283); assay: BSK_KF3CT_MIG: BioMAP Diversity Plus: KF3CT Assay for Monokine induced gamma interferon (MIG) Biomarker Activity (AID 2284248); conditions: primary human keratinocytes with fibroblasts
Outline: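 Human keratinocyte plus foreskin fibroblast primary co-culture dosed with test chemical for 24 h; MIG level measured by ELISA and fitted in the positive direction against DMSO as baseline.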

[10] = read-out: Vascular cell adhesion molecule 1 (VCAM1), VCAM1 (gene 7412); assay: BSK_BF4T_VCAM1: BioMAP Diversity Plus: BF4T Assay for Vascular cell adhesion molecule 1 (VCAM1) Biomarker Activity (AID 2284249); conditions: primary human bronchial epithelial cells with fibroblasts
Outline: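 Cell-surface VCAM-1 quantified by ELISA after 24 h chemical exposure of human bronchial epithelial/dermal fibroblast co-cultures, with SRB staining in parallel wells for cytotoxicity; DMSO baseline, positive-direction fitting.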

[11] = read-out: Collagen I, COL1A1 (gene 1277); assay: BSK_hDFCGF_CollagenI: BioMAP Diversity Plus: hDFCGF Assay for Collagen I Biomarker Activity (AID 2284250); conditions: primary human foreskin fibroblasts
Outline: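 Collagen I quantified by ELISA 24 h after chemical dosing of human dermal fibroblast primary cells, with parallel SRB staining (0.1%, TCA-fixed, 560 nm) for overt cytotoxicity.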

[12] = read-out: Interferon-inducible T-cell alpha chemoattractant (ITAC), CXCL11 (gene 6373); assay: BSK_hDFCGF_ITAC: BioMAP Diversity Plus: hDFCGF Assay for Interferon-inducible T-cell alpha chemoattractant (ITAC) Biomarker Activity (AID 2284251); conditions: primary human foreskin fibroblasts
Outline: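 Measured by ELISA, the chemokine level serves as the endpoint in human skin fibroblast primary cultures 24 h after compound addition. Increases relative to DMSO-treated wells define activity.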

[13] = read-out: Plasminogen activator inhibitor-1 (PAI1), SERPINE1 (gene 5054); assay: BSK_KF3CT_PAI1: BioMAP Diversity Plus: KF3CT Assay for Plasminogen activator inhibitor-1 (PAI1) Biomarker Activity (AID 2284252); conditions: primary human keratinocytes with fibroblasts
Outline: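 PAI-1 levels quantified by ELISA after 24 h compound exposure of primary human skin keratinocytes co-cultured with fibroblasts. Activity is the gain relative to DMSO; cytotoxicity tracked in parallel cultures via SRB staining.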

[14] = read-out: Monocyte Chemoattractant Protein-1 (MCP1), CCL2 (gene 6347); assay: BSK_IMphg_MCP1: BioMAP Diversity Plus: IMphg Assay for Monocyte Chemoattractant Protein-1 (MCP1) Biomarker Activity (AID 2284253); conditions: primary human endothelial cells with macrophages
Outline: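 ELISA readout of MCP-1 at 24 hours in IMphg co-cultures of venular endothelial cells and macrophages, normalised to DMSO; parallel cultures stained with sulforhodamine B for overt cytotoxicity.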

[15] = read-out: Interleukin-8 (IL8), CXCL8 (gene 3576); assay: BSK_KF3CT_IL8: BioMAP Diversity Plus: KF3CT Assay for Interleukin-8 (IL8) Biomarker Activity (AID 2284254); conditions: primary human keratinocytes with fibroblasts
Outline: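 Human primary keratinocyte plus foreskin fibroblast co-culture dosed with test chemicals; IL-8 measured by ELISA 24 h after dosing. Activity fitted in the positive direction relative to DMSO negative control.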

Row | SMILES | outcome [1] | outcome [2] | outcome [3] | outcome [4] | outcome [5] | outcome [6] | outcome [7] | outcome [8] | outcome [9] | outcome [10] | outcome [11] | outcome [12] | outcome [13] | outcome [14] | outcome [15] | AC50 [4] | AC50 [12] | AC50 [13] | AC50 [15]
1 | FC(F)(F)C(F)(F)C(F)(F)C(F)(F)C(F)(F)C(F)(F)CC1CO1 (stereo not given) | inactive | inactive | inactive | inactive | inactive | inactive | inactive | inactive | inactive | inactive | inactive | inactive | inactive | inactive | inactive | – | – | – | –
2 | C=CC(=O)OCC(F)(F)C(F)(F)C(F)(F)C(F)(F)C(F)(F)C(F)(F)C(F)(F)F | inactive | inactive | – | – | inactive | inactive | inactive | inactive | inactive | inactive | – | inactive | inactive | inactive | inactive | 6.72 µM (active) and 18.4 µM (active) | – | – | –
3 | FC(F)(F)C(F)(F)C(F)(F)C(F)(F)C(F)(F)CCI | inactive | inactive | – | inactive | inactive | inactive | inactive | inactive | inactive | inactive | inactive | – | inactive | inactive | inactive | – | 30 µM (active) and 40.9 µM (active) | – | –
4 | CCCCCCOC(=O)c1ccccc1O | – | – | – | – | – | – | – | – | inactive | – | – | – | inactive | – | inactive | – | 40.7 µM (active) and 45.2 µM (active) | 17.4 µM (active) | –
5 | O=S(=O)(OCCOC(F)(F)F)C(F)(F)F | inactive | inactive | – | inactive | inactive | inactive | inactive | inactive | inactive | inactive | – | inactive | inactive | inactive | inactive | – | – | – | –
6 | O=C(O)C(F)(OC(F)(F)C(F)(OC(F)(F)C(F)(OC(F)(F)C(F)(F)C(F)(F)F)C(F)(F)F)C(F)(F)F)C(F)(F)F (stereo not given) | inactive | inactive | – | inactive | inactive | inactive | inactive | inactive | inactive | inactive | – | inactive | inactive | inactive | inactive | – | – | – | –
7 | OCCCC(F)(F)C(F)(F)C(F)(F)F | inactive | inactive | – | inactive | inactive | inactive | inactive | inactive | inactive | inactive | – | inactive | inactive | inactive | inactive | – | – | – | –
8 | CCCCC(CC)COP(=O)(O)OCC(CC)CCCC (stereo not given) | – | – | – | – | – | – | – | – | inactive | – | – | – | – | – | inactive | – | 29.7 µM (active) and 20 µM (active) | 31.1 µM (active) and 26.6 µM (active) | –
9 | O=C(O)C(F)(OC(F)(F)C(F)(OC(F)(F)C(F)(F)C(F)(F)F)C(F)(F)F)C(F)(F)F (stereo not given) | inactive | inactive | – | inactive | inactive | inactive | inactive | inactive | inactive | inactive | – | inactive | inactive | inactive | inactive | – | – | – | –
10 | FC(F)(Br)C(F)(F)C(F)(F)C(F)(F)C(F)(F)C(F)(F)Br | inactive | inactive | – | inactive | inactive | inactive | inactive | inactive | inactive | inactive | – | inactive | inactive | inactive | inactive | – | – | – | 30 µM (active)
11 | OCC(F)(F)C(F)(F)C(F)(F)C(F)(F)C(F)(F)C(F)F | inactive | inactive | – | inactive | inactive | inactive | inactive | inactive | inactive | inactive | inactive | inactive | inactive | inactive | inactive | – | – | – | –
12 | O=C(O)C(F)(F)C(F)(F)C(F)(F)C(F)(F)C(F)(F)C(F)(F)C(F)(F)C(F)(F)C(F)(F)C(F)(F)C(F)(F)C(F)(F)C(F)(F)F | inactive | inactive | – | inactive | inactive | inactive | inactive | inactive | inactive | inactive | – | inactive | inactive | inactive | inactive | – | 5.22 µM (active) | – | –
13 | C=CC(F)(F)C(F)(F)C(F)(F)C(F)(F)C(F)(F)C(F)(F)C(F)(F)C(F)(F)C=C | inactive | inactive | – | inactive | inactive | inactive | inactive | inactive | inactive | inactive | – | inactive | inactive | inactive | inactive | – | – | – | –
14 | C=C(C)C(=O)OCC(F)(F)C(F)(F)C(F)(F)C(F)(F)C(F)(F)C(F)(F)C(F)(F)F | inactive | inactive | – | inactive | inactive | inactive | inactive | inactive | inactive | inactive | inactive | inactive | inactive | inactive | inactive | – | – | – | –
15 | Cc1ccc(S(=O)(=O)OCC(F)(F)C(F)(F)C(F)(F)C(F)(F)C(F)(F)C(F)F)cc1 | inactive | inactive | – | inactive | inactive | inactive | inactive | inactive | inactive | inactive | – | inactive | inactive | inactive | inactive | – | – | – | –
